Most compounds without a hit are left out; they make up all but 21% or so of the library.
Shiga inhibitor: A qHTS for Small Molecule Inhibitors of Shiga Toxin | AID 2315, 2010 | actives 9.2% (n = 290,000) | Vero cells, Shiga toxin protein synthesis inhibition reporter | inhibition, % at 38.7 µM; in the data active = inhibition mostly above about 28%, no sharp cut-off; inactive = mostly below about 43%
CHX counter: Cycloheximide Counterscreen for Small Molecule Inhibitors of Shiga Toxin. max response, %. cell reporter, cycloheximide protein synthesis inhibition counterscreen. actives 12% (n = 300,000). AID 2314, 2010; in the data active = max response mostly above about 13%, no sharp cut-off; inactive = mostly below about 14%; also: read at 38.3 µM for the half of the compounds with a filed dose
Pf growth 96h: Primary qHTS for delayed death inhibitors of the malarial parasite plastid, 96 hour incubation | AID 504834, 2011 | actives 6.9% (n = 320,000) | P. falciparum luciferase reporter growth, 96 h | Potency, µM (doses to about 28.7 µM), usual class: inhibitors
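Delayed-death screen, second-generation endpoint: infected erythrocytes, 2% hematocrit, 0.05% parasitemia final; 96 hours at 37 C, 5% CO2; luciferase detection reagent; luminescence decrease equals reduced growth.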
Pf growth 48h: Primary qHTS for delayed death inhibitors of the malarial parasite plastid, 48 hour incubation; Potency, µM (series often up to 28.7 µM), usual class: inhibitors; actives 5.9% (n = 310,000); AID 504832, 2011; P. falciparum luciferase growth in erythrocytes, 48 h
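Luciferase-expressing P. falciparum in infected erythrocytes (2% hematocrit, 0.1% parasitemia final) in RPMI 1640/0.5% Albumax were exposed to compound for 48 hours at 37 C, 5% CO2; growth read as luminescence.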
A number is an active result; n = inactive; u = inconclusive; x = no result given; + = active, no number; ! = not active in a repeat; [ ] = remark or other dose. Unless noted, calls follow the shape of the dose curve; as a rule, active = well fitted inhibition curve with a large enough effect; inconclusive = small, poorly fitted or top-dose-only effect, or another doubt; inactive = no such curve, though single readings can be large or run the other way.

SMILES	Shiga inhibitor	CHX counter	Pf growth 96h	Pf growth 48h
COc1ccc(-c2nnc(SCC(=O)NCc3ccco3)o2)cc1	92	22	n	n
Cc1ccc(C(C)C)c2c1C(c1ccc3c(c1)OCO3)CC(=O)O2 (stereo not given)	n	n	x	x
CCCCn1c(N)c(N(CC(C)C)C(=O)c2ccco2)c(=O)[nH]c1=O	x	x	n	n
CCN(CC)CCN1C(=O)c2oc3ccccc3c(=O)c2C1c1ccc(F)cc1 (stereo not given)	n	n	9.3µM	2.9µM
CCOc1ccc(NC(=O)c2ccc(S(=O)(=O)N(C)C)cc2)cc1	n	n	u	n
O=C(COC(=O)c1ccc[nH]c1=O)NCCc1ccc(Cl)cc1Cl	98	79	n	n
O=C(O)c1cc2cc(Cc3cccnc3)ccc2o1	x	x	n	n
COc1cc(NC(=S)NCc2cccs2)cc(OC)c1	n	n	n	n
O=C(NCCc1ccccc1)Nc1cccc(Cl)c1	n	49	2.9µM	n
Cc1ccc(S(=O)(=O)N2CCCOC2CNC(=O)C(=O)NCCc2c[nH]c3ccccc23)cc1 (stereo not given)	96	73	13µM	u
COc1ccc(Cc2nnc(NC(=O)C3CCN(C(=O)c4ccco4)CC3)s2)cc1	n	n	n	u
O=C(Cc1cccs1)N1CCN(S(=O)(=O)c2ccc(F)c(F)c2)CC1	x	x	u	n
Cc1ccc(NC(=O)C2C3C=CC4(O3)C2C(=O)N(CCCN2CCCC(C)C2)C4C(=O)NC2CCCCC2)cc1 (stereo not given)	n	n	n	u
O=C1CC(NCc2cccs2)C(=O)N1c1ccc(Cl)cc1 (stereo not given)	n	n	x	x
NC(=O)Nc1ccc2c(c1)OCCO2	103	52	n	x
Cc1ccc2c(c1)N(CCC(=O)NC1CCCCC1)C(=O)CO2	n	n	n	n
O=C(C1CC1)N(CCc1ccccc1)Cc1nc2ccccc2c(=O)[nH]1	n	n	14.7µM	n
Fc1ccc(N/N=C(/c2ccccc2)c2ccccn2)cc1	n	30	5.2µM	u
Cc1cc(NC(=O)CC(F)(F)F)n(-c2ccccc2)n1	n	n	n	n
CCCCC(c1nnnn1C1CCCC1)N1CCN(C2CCCC2)CC1 (stereo not given)	n	32	u	u
CN(C)S(=O)(=O)c1ccc(NC(=O)c2ccccn2)cc1	112.1	33.7	n	n
O=C(O)CCCn1cc(NC(=O)c2c(F)cccc2F)cn1	n	n	n	n
O=C(CSc1ccc(Cl)cc1)OCC(=O)N1CCN(c2ccccc2)CC1	x	x	n	n
Clc1ccc(N=C2SCCS2)cc1	76.0	46.1	n	n
CCN(CC)CCN(C(=O)C1=COCCO1)c1nc2ccc(C)cc2s1	34.9	18.4	n	n
SMILES	Shiga inhibitor	CHX counter	Pf growth 96h	Pf growth 48h
CC(=O)Nc1ccc(N2CCCC(C)C2)c([N+](=O)[O-])c1 (stereo not given)	n	n	n	n
NC(=O)c1cc([N+](=O)[O-])ccc1NCCc1ccccc1	n	+	13.1µM	n
COC(=O)/C=C/CC(C)OS(N)(=O)=O (stereo not given)	n	n	n	n
CC(NC1CCCC1)c1ccccc1 (stereo not given)	n	n	u	n
COc1cc(C)ccc1OCCCCOc1ccccc1C(C)=O	n	n	u	n
Cc1nc(CS(=O)(=O)c2ccccc2)cc(Sc2ccc(Cl)cc2)n1	55	27	u	u
CC(Sc1ccccc1)C(=O)NCCc1ccccc1 (stereo not given)	32	24	9.3µM	n
CCSc1ccc(-c2ccc(C)cc2)nn1	65	28	n	n
O=C(/C=C\c1ccco1)c1ccc(NC(=O)c2ccco2)cc1	n	26	n	n
Cc1ccc(CNC(=O)Cn2nnc(C(=O)Nc3cccc(C)c3C)c2N)cc1	n	n	u	n
COc1ccc(CNC(=O)c2ccc3ccccc3n2)cc1OC	n	n	n	n
COc1ccc(C(=O)Nc2nc3cc4c(cc3s2)OCO4)c(OC)c1	66	38	n	n
CC(=O)c1cccc(NC(=S)NC2CCCCC2)c1	n	n	n	n
O=[N+]([O-])c1ccc2nc(Cl)nc(-c3ccccc3)c2c1	n	n	n	n
Cc1cc(=O)oc2cc(OCC(O)Cn3ccnc3)ccc12 (stereo not given)	x	n	n	n
O=C(COC(=O)c1ccccc1Br)NC1CCCC1	59	39	n	n
CCN(CC)C(=O)Cn1cc(SCC(=O)NC2CCCC2)c2ccccc21	n	n	u	n
N#Cc1c(/N=C/c2ccc(-c3ccc(C(=O)O)c(Cl)c3)o2)sc2c1CCCC2	x	x	n	n
O=C(/C=C/c1ccccc1[N+](=O)[O-])Nc1ccccc1	100.6	35.5	n	n
COc1cccc(CN2CCC(Oc3ccc(C(=O)NCc4ccccn4)cc3)CC2)c1O	n	n	6.6µM	u
Cc1cccc(NC(=O)CCC(=O)c2cccs2)n1	x	x	n	n
COc1ccc2cc(C(=O)C3CCCN(C(=O)C4=NN(C)C(=O)CC4)C3)ccc2c1 (stereo not given)	n	20	5.2µM	n
CC(=O)NCCc1nc2cc(NS(=O)(=O)c3ccc(Cl)cc3)ccc2n1C	n	n	u	n
C=C(C)COc1ccc2c3c(c(=O)oc2c1OCC(=C)C)CCC3	n	n	u	n
CCOC(=O)N1CCC(n2c(SCC(=O)c3ccccc3)nc3ccsc3c2=O)CC1	n	n	u	u
SMILES	Shiga inhibitor	CHX counter	Pf growth 96h	Pf growth 48h
Cc1ccc(C(=O)NC(=S)Nc2ccc(N3CCOCC3)cc2)cc1C	n	n	u	n
COc1ccc(NC(=O)c2ccc(NC(=O)c3ccncc3)cc2)cc1	n	n	n	n
COc1cc(CNc2ccc(NC(C)=O)cc2)ccc1OCc1ccccc1C	87.5	46.4	n	n
O=C(OCc1nc(-c2ccccc2Cl)no1)c1ccco1	x	x	n	n
Cc1ccnc(N(C(=O)Nc2ccccc2)C2=NCC(C)(C)S2)c1	59	43	n	n
O=C(O)COCC(=O)Nc1ccc(-n2cnnn2)cc1	n	n	n	n
C/C(=N\Nc1nc(C)cc(-c2ccccc2)n1)c1ccc(O)cc1	26	21	n	u
O=C(NCCCN1CCOCC1)C(=O)NCc1ccco1	n	n	n	n
CSc1ccc(/C=N/n2c(C)nc3ccccc3c2=O)cc1	n	22.6	n	n
CCOc1ccc(OCc2ccc(C(=O)O)o2)cc1	60.4	32.9	u	n
CN(C)S(=O)(=O)c1ccc(N2CCCC2)c(C(=O)N2CCN(c3ccc([N+](=O)[O-])cc3)CC2)c1	n	n	u	u
O=S(=O)(Nc1ccccn1)c1cc(Cl)ccc1Cl	n	n	n	x
O=C1OCC2OC(O)C(O)C(O)C2OC(=O)c2cc(O)c(O)c(O)c2-c2c(O)c(O)c3oc(=O)c4c(c(O)c(O)c5oc(=O)c2c3c54)-c2c1cc(O)c(O)c2O (stereo not given)	n	n	n	n
CC1CCC(NC(=O)C(=O)Nc2ccc3c(c2)OCO3)CC1 (stereo not given)	116.4	57.1	u	n
CCNC(=O)c1cc2ccccc2o1	n	n	n	n
COc1cc(NC(=O)/C=C/c2ccccc2[N+](=O)[O-])cc(OC)c1	n	15.1	n	n
